Source: PubChem BioAssay
Most compounds without a hit are left out; they make up all but 1.9% or so of the library.
MCL1-BIM inh: disrupts human MCL1 binding to BIM-BH3 peptide; GST-MCL1 / FITC-Bim-BH3 fluorescence polarization; inhibition, % at 10.9 µM; hit rate 0.68% among 320,000;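 active means inhibition above the mean inhibition of all tested compounds plus 3 SD, set per campaign, cut at about 40% in these data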;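 further: higher means more loss of mP so more displacement of Bim peptide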
Yeast superoxide: caloric restriction mimetics inhibiting age-related superoxide in yeast | S. cerevisiae aged cells, superoxide DHE fluorescence; stronger effect = lower value | superoxide response (% of plate mean), % at 10 µM | hit rate 0.18% among 330,000 | AID 2690;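 active means superoxide response under a set limit, about three screen SD below normal, cut at about 65% in these data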;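 further: yeast aged for seven days with compound at 30 °C before DHE staining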
BCLXL inh: inhibitors of human Bcl-xL | Q07817 | GST-Bcl-xL / FITC-Bim BH3 peptide fluorescence polarization | inhibition, % at 10.9 µM | hit rate 0.7% among 320,000 | AID 2129;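 active means inhibition above the mean of all tested compounds plus 3 SD, cutoff set per campaign, cut at about 30% in these data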;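 further: inhibitors lower millipolarization by displacing the labeled peptide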
GLD-1 TGE inh: GLD-1-TGE RNA interaction inhibition (C. elegans) | inhibition, % at 5.96 µM | hit rate 0.44% among 320,000 | purified GLD-1 + fluorescein TGE RNA, fluorescence polarization | Q17339;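 active means percent inhibition above a per-plate cutoff, the plate mean of test compounds plus 3 SD, cut at about 30% in these data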
MEX-5 binding: C. elegans MEX-5 TCR-2 RNA binding activity; hit rate 0.38% among 300,000; activity score (negative = inhibition of binding), % at 10 µM; Q9XUB2; MEX-5/FITC-TCR2 RNA binding, fluorescence polarization; stronger effect = lower value; AID 1832;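 active means inhibition past about -25% in most replicates, and total fluorescence under double the plate's negative control median, limit read from the data; inconclusive means replicates evenly split on the limit, or fluorescence at least double controls; inactive means too little inhibition in most replicates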
Target sequence (Q9XUB2 whole entry, looked up): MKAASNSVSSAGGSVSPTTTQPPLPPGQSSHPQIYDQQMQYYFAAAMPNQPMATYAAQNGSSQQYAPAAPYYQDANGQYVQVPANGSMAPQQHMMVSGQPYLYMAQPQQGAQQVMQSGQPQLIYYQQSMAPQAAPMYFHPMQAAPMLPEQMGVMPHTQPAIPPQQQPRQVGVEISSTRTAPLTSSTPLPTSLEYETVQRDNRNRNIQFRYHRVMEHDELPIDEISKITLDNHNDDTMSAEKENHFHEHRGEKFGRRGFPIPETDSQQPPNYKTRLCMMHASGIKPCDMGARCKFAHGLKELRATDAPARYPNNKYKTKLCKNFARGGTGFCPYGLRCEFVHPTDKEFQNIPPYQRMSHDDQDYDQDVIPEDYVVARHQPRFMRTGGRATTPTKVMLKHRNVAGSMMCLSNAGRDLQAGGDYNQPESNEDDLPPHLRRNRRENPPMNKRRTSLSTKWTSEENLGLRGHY
LANA-H2B inh: blocks KSHV LANA binding to histone H2A/H2B. cell-free LANA-H2A/H2B peptide, fluorescence polarization. inhibition, % (concentration not given with the values). hit rate 0.6% among 320,000; in the data active means inhibition mostly above about 10%, no sharp cut-off; inactive means mostly below about 6.7%
Of the large screens only hits and unclear results are named; the others gave an inactive call.

O=C(c1ccco1)[C@@H]1[C@@H]2C(=O)N(c3ccc(F)cc3)C(=O)[C@@H]2C2c3ccccc3C=CN21 (stereo partly specified)	MCL1-BIM inh 82, BCLXL inh 78, GLD-1 TGE inh 69
CCOC(=O)c1ccc(NC(=O)CN2C(=O)CSCC2=O)cc1	none
O=CNc1ccccc1	LANA-H2B inh 96.4 (no result: MEX-5 binding)
COc1cc(C(=O)NNC(=O)CCOc2ccccc2)cc(OC)c1OC	LANA-H2B inh 16.8 (no result: MCL1-BIM inh, BCLXL inh, MEX-5 binding)
CC(=O)[C@H]1[C@H](c2cccc(Cl)c2)C(C#N)(C#N)[C@@H]2c3ccccc3C=CN21	BCLXL inh 31.3, GLD-1 TGE inh 33.6
CSc1ncccc1C(=O)OCC(=O)NCCc1ccccc1	none (no result: MCL1-BIM inh, BCLXL inh, MEX-5 binding)
C[C@H]1CN([C@@H](C)CO)C(=O)Cc2cc(NC(=O)C3CC3)ccc2O[C@H]1CN(C)Cc1ccc(C(=O)O)cc1	none (no result: MCL1-BIM inh, BCLXL inh, MEX-5 binding)
COCCNC(=O)CSc1ccc(-c2nc3ccccc3[nH]2)cn1	BCLXL inh 61
COc1ccc(NC(=O)CCc2nc3ccccc3c(=O)[nH]2)cc1S(=O)(=O)N1CCCCC1	none (no result: MCL1-BIM inh, BCLXL inh, MEX-5 binding)
CCCCC1=CC2=CC(=O)C(C)(OC(=O)c3cnc4ccccc4n3)C(=O)C2=CO1 (stereo unspecified)	MCL1-BIM inh 96, BCLXL inh 64, GLD-1 TGE inh 97, MEX-5 binding inconclusive
COc1ccc2cc(N=Cc3nc(-c4ccc(C)cc4)oc3O)cnc2c1	MEX-5 binding -47
CCOC(=O)[C@H]1[C@H]2COc3ccc(Cl)cc3[C@@H]2N2C(=O)c3cc(Br)ccc3NC(=O)[C@@]12C	LANA-H2B inh 17 (no result: Yeast superoxide, MEX-5 binding)
CC(CCc1ccccc1)NC(=O)C1CCN(C(=O)c2sccc2-n2cccc2)CC1 (stereo unspecified)	BCLXL inh 72
CC(C)NC(=O)c1cc2nc(-c3ccco3)cc(C(F)(F)F)n2n1	none
O=C(COC(=O)c1cc(S(=O)(=O)N2CCCC2)ccc1O)Nc1ccccc1Br	none (no result: MCL1-BIM inh, BCLXL inh, MEX-5 binding)
CC1CCCC(C)N1C(=O)c1cc2ncc(CCCl)cn2n1 (stereo unspecified)	LANA-H2B inh 13
Cc1cc(C)cc(NC(=O)C(=S)NCc2ccccc2)c1	LANA-H2B inh 42.8
O=C(C1CC12CCCC2)N1CCC(CO)(Cc2ccccc2Cl)CC1 (stereo unspecified)	LANA-H2B inh 19
Cc1cccc(OCC(=O)O/N=C(\N)c2ccncc2)c1	none
COc1ccccc1NC(=O)CN1CCN(CC(=O)Nc2ccc(F)cc2F)CC1	none (no result: MCL1-BIM inh, Yeast superoxide, BCLXL inh, GLD-1 TGE inh, LANA-H2B inh)
COc1ccc(NC(=O)CN2CCC(NC(=O)C3CCCCC3)CC2)c([N+](=O)[O-])c1	MEX-5 binding -92
CN(CCc1ccccc1)C1CCCN(S(=O)(=O)c2cccc(F)c2)C1 (stereo unspecified)	none
O=C(CSc1cccc[n+]1[O-])Nc1ccccc1Oc1ccccc1	LANA-H2B inh active
CC(C)N1CCc2c(sc(N)c2C#N)C1	MCL1-BIM inh 43.2, BCLXL inh 46.8, MEX-5 binding inconclusive
COc1ccc(OC)c(NC(=O)C2CCCN(S(=O)(=O)c3c(C)noc3C)C2)c1 (stereo unspecified)	none
Cc1noc(C)c1S(=O)(=O)NCc1cccc(Cl)c1	none (no result: MEX-5 binding)
CC(=O)[C@@H]1[C@@H]2C(=O)N(c3ccc(F)c(Cl)c3)C(=O)[C@@H]2C2c3ccccc3C=CN21 (stereo partly specified)	BCLXL inh 36.0
O=C(CSc1cccc[n+]1[O-])Nc1ccccc1C(F)(F)F	none (no result: MCL1-BIM inh, BCLXL inh, MEX-5 binding)
O=C(CN1CCc2[nH]c3ccccc3c2C1)N1CCCCC1	LANA-H2B inh 18.3
Cc1cc(C(=O)COC(=O)C23CC4CC(CC(O)(C4)C2)C3)c(C)n1C	none (no result: MCL1-BIM inh, BCLXL inh, MEX-5 binding)
CC1=C(C(=O)Nc2ccccc2)C(c2ccc(C)o2)n2ncnc2N1 (stereo unspecified)	none
COC(=O)/C(C#N)=C/c1c(Oc2cc(C)cc(C)c2)nc2c(C)cccn2c1=O	MEX-5 binding -41
O=C(NCc1cccc(F)c1)c1cccc2c1C(=O)c1ccc(N3CCC(Cc4ccccc4)CC3)cc1S2(=O)=O	GLD-1 TGE inh 137 (no result: MCL1-BIM inh, BCLXL inh, MEX-5 binding)
CC1CN(C(=O)c2ccccc2OCc2ccccc2Cl)CC(C)O1 (stereo unspecified)	none (no result: MEX-5 binding)
CCCCN(C(=O)Cc1coc2cc(C)c(C)cc12)c1c(N)n(Cc2ccccc2)c(=O)[nH]c1=O	none
COc1cc(C(=O)NC2CCCC(C)C2C)ccc1OCC(=O)N1CCOCC1 (stereo unspecified)	none (no result: MEX-5 binding)
O=C1C2C3CC(C2C(=O)N1c1cccc(Cl)c1)[C@H](O)C3O (stereo partly specified)	none
COc1cc(C(=O)NCC2CCCO2)cc(Br)c1OCc1ccccc1 (stereo unspecified)	none (no result: MEX-5 binding)
CCCCc1cn([C@@H](CCCCN)C(=O)N2CCNCC2)nn1	BCLXL inh 39, MEX-5 binding -29
CCCCn1c(-c2ccccc2C)nc2cc3[nH]c(=O)c(C(C)C)nc3cc21	BCLXL inh 30
CC1(C)Cc2c(cnn2-c2cccc(F)c2)C(NC(=O)CSc2ccccn2)C1 (stereo unspecified)	MEX-5 binding -44
Cc1ccc(-c2cc(-c3ccc(C)o3)nc(N)c2C#N)cc1	MCL1-BIM inh 45.4, BCLXL inh 32.3, GLD-1 TGE inh 38.7
Oc1[nH]c2ccccc2c1C1=NCCCC1	LANA-H2B inh 21
O=C(Nc1nc(-c2cccs2)cs1)c1ccc([N+](=O)[O-])o1	none (no result: MEX-5 binding)
O=C(NCCN1CCOCC1)c1cc(-c2ccc(F)cc2)on1	LANA-H2B inh 182
O=C(COC(=O)c1ccc2ncsc2c1)Nc1ccccc1Cl	Yeast superoxide 40 (no result: MCL1-BIM inh, BCLXL inh, MEX-5 binding)
COC(=O)[C@]1(Cc2ccccc2)N[C@H](CN(C)S(=O)(=O)c2ccc(C)cc2)[C@@H]2C(=O)N(Cc3ccccc3)C(=O)[C@@H]21	none (no result: MCL1-BIM inh, BCLXL inh, MEX-5 binding)
COc1ccccc1NC(=O)c1ccc(N)cc1	none
O=C1NC(Cc2ccccc2)c2nc3cc(F)ccc3c(=O)n2-c2ccccc21 (stereo unspecified)	none (no result: MCL1-BIM inh, BCLXL inh, MEX-5 binding)
COC(=O)c1c(NC(=O)CC2Nc3ccccc3NC2=O)sc(C)c1C (stereo unspecified)	MEX-5 binding -32
Cc1ccc(-n2nnc3c(=O)n(CC(=O)N4CCCC4)cnc32)cc1	LANA-H2B inh 10
CC(C)(C)OC(=O)C[C@H]1C/C=C\C[C@@H](CC(=O)N(CCO)Cc2ccccc2)C(=O)NC[C@@H](c2ccccc2)OC1=O	none (no result: MCL1-BIM inh, BCLXL inh, MEX-5 binding)
CCOc1ccccc1NC(=O)N1CCc2ccccc2C1	none
CCOc1ccc(C2C3=C(CCCC3=O)Nc3nc(C(F)(F)F)nn32)cc1OC (stereo unspecified)	none
COc1ccccc1C(C)NC(=O)C1CCN(S(=O)(=O)c2cccs2)CC1 (stereo unspecified)	LANA-H2B inh active (no result: MEX-5 binding)
Cc1csc2nc(SCC(=O)Nc3ccccc3F)[nH]c(=O)c12	LANA-H2B inh 28.3
O=C(Nc1ccc2c(c1)CCCN2C(=O)c1cccs1)c1c(F)cccc1Cl	none
COc1ccc(N(CC(=O)N/N=C/c2cc(Br)c(C)o2)S(=O)(=O)c2ccc(NC(C)=O)cc2)cc1	LANA-H2B inh 25
